Experimental data taken from PubChem BioAssay.

tested on: Wnt5a (protein binding on small-molecule microarray); test: Wnt5a binders on small-molecule microarray, primary screen, biophysical, 635/667 nm fluorescence (AID 1142); settings: 635 nm fluorescence, higher = more signal;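 note: fluorescence read at 667 nm with signal to noise per printed feature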

SMILES | composite z-score
CCCCN1CC=CC23O[C@@H]4C=CCOC(=O)[C@@H]4[C@H]2C(=O)N(CCO)[C@@H]3C1=O (stereo not given in full) | -0.477
C=CC[C@@]12N=C(c3ccc(OCCCO)cc3)O[C@@H]1c1ccccc1N(Cc1ccccc1)C2=O | 0.711
COCCOC(=O)N1C(=O)[C@@]2(c3cc(C#CCC(C(=O)OC)C(=O)OC)ccc31)[C@H](C(N)=O)[C@H]1C(=O)O[C@H](c3ccccc3)[C@H](c3ccccc3)N1[C@@H]2c1ccc(OCCO)cc1 | 0.787
CCOC(=O)C1=C(C(=O)OCC)N(S(=O)(=O)CC[Si](C)(C)C)[C@H](c2ccccc2)CC1 | 0.263
COC(=O)C1=CC(CCCO)=CC(c2ccc(CN3CCCC3)cc2)N(Cc2sc3ccccc3c2Cl)C=C1C(=O)OC (stereo not given) | 1.25
C=CCNC(=O)[C@@H]1[C@H]2C(=O)O[C@H](c3ccccc3)[C@H](c3ccccc3)N2[C@H](c2ccc(O)cc2)[C@@]12C(=O)Nc1ccc(C#CC3(O)CCCCCC3)cc12 | 0.179
NC(=O)NCC#Cc1ccc2c(c1)[C@]1(C(=O)N2)[C@H](C(=O)Nc2nc3ccccc3s2)[C@H]2C(=O)O[C@H](c3ccccc3)[C@H](c3ccccc3)N2[C@@H]1c1ccc(OCCO)cc1 | 0.262
COCCOC(=O)N1C(=O)[C@@]2(c3cc(C#CC4(O)CCCCCC4)ccc31)[C@H](c1ccccc1OCCO)N1[C@H](c3ccccc3)[C@H](c3ccccc3)OC(=O)[C@H]1[C@@H]2C(=O)N1CCCCCCC1 | 0.611
COCCOC(=O)N1C(=O)[C@@]2(c3cc(C#CCCO)ccc31)[C@H](C(=O)N1CCc3cc(OC)c(OC)cc3C1)[C@H]1C(=O)O[C@H](c3ccccc3)[C@H](c3ccccc3)N1[C@@H]2c1ccccc1OCCO | 0.75
[N-]=[N+]=NCc1ccccc1[C@H]1OC(c2ccc(OCCCO)cc2)=N[C@@]1(Cc1ccccc1)C(=O)N1CCOCC1 | 0.896
C=CCOC(=O)[C@H]1[C@@H]2C(=O)O[C@@H](c3ccccc3)[C@@H](c3ccccc3)N2[C@@H](c2ccc(OCCOC(=O)[C@@H]3C[C@@H]4C(=O)N[C@@H](CC(C)C)C(=O)N4[C@@H]3c3ccc(O)cc3)cc2)[C@]12C(=O)Nc1ccc(I)cc12 | 0.15
COCCOC(=O)N1C(=O)[C@@]2(c3cc(C#CCC(C(=O)OC)C(=O)OC)ccc31)[C@H](C(=O)N1CCc3cc(OC)c(OC)cc3C1)[C@H]1C(=O)O[C@H](c3ccccc3)[C@H](c3ccccc3)N1[C@@H]2c1ccc(O)cc1 | 0.44
O=C1c2ccccc2[C@@]2(Cc3ccccc3N(Cc3ccccc3)C2=O)[C@H](c2ccc(CO)cc2)N1Cc1ccccc1 | -0.201
CN(C)CCCC[C@@H]1NC(=O)[C@@H]2C[C@H](C(=O)NCCCCCCNC(=O)CS)[C@H](c3cccc(OCCO)c3)N2C1=O | 0.152
CCCC[C@H]1OB(O)C[C@H]2C1=C(COC)C[C@H]1C(=O)C=CC(=O)[C@H]12 | 0.269
C=C(/C(=C/C[C@@H](OC(C)=O)c1ccccc1OCCO)c1cc(C(=O)OC)ccc1OC)C(C)C | 0.332
C=C(CCCC)/C(=C/C[C@H](OC(C)=O)c1cccc(OCCO)c1)c1cc(C(=O)OC)ccc1OC | -0.229
CN(C)CCCC[C@@H]1NC(=O)[C@@H]2C[C@H](C(=O)NCc3ccc(F)cc3)[C@H](c3ccc(O)cc3)N2C1=O | 0.939

SMILES | composite z-score
C=CCNC(=O)[C@@H]1[C@H]2C(=O)O[C@H](c3ccccc3)[C@H](c3ccccc3)N2[C@H](c2ccccc2OCCO)[C@@]12C(=O)N(C(=O)OCCOC)c1ccc(C#CCCO)cc12 | 0.304
C=CCC(OC(C)=O)[C@@H]1[C@@H](N(Cc2cc3ccccc3o2)C(=O)c2ccc(-c3ccccc3)cc2)c2cc(OCCCO)ccc2N1C(=O)c1ccc2ccccc2n1 (stereo not given in full) | -0.202
COc1ccc(C#Cc2ccc3c(c2)[C@]2(C(=O)N3)[C@H](C(=O)Nc3nc4ccccc4s3)[C@H]3C(=O)O[C@H](c4ccccc4)[C@H](c4ccccc4)N3[C@@H]2c2ccc(OCCO)cc2)cc1 | 0.505
C=CCC(OC(C)=O)[C@@H]1[C@@H](N(Cc2cc3ccccc3o2)C(=O)Cc2ccc(OC)cc2)c2cc(OCCCO)ccc2N1C(=O)Cc1ccc(OC)cc1 (stereo not given in full) | -0.0737
COCCOC(=O)N1C(=O)[C@@]2(c3cc(C#CC4(O)CCCCCC4)ccc31)[C@H](C(=O)NC[C@H](O)c1ccccc1)[C@H]1C(=O)O[C@H](c3ccccc3)[C@H](c3ccccc3)N1[C@@H]2c1ccc(O)cc1 | 0.233
Cc1c(NC(=O)/C(C#N)=C/c2ccc(Cl)cc2)c(=O)n(-c2ccccc2)n1C | -0.159
CCCC=C(CCC)[C@@H](NS(=O)(=O)c1ccc(Cl)cc1)c1ccccc1 | 0.0207
CN(C)CCCNC(=O)[C@@]1(Cc2ccccc2I)c2ccccc2C(=O)N(Cc2ccccc2)[C@H]1c1ccc(CO)cc1 | 0.652
CCOC(=O)C[C@H]1[C@H](OC(=O)c2ccc(-c3ccccc3)cc2)[C@@H](NC(=O)c2ccc3ccccc3c2)c2cc(OCCCO)ccc2N1C(=O)c1ccccc1 | 0.247
C=C(CCCC)C(=O)CC[C@H](OC(=O)c1cccnc1)c1ccc(CO)o1 | 0.239
COc1ccc(C#Cc2ccc3c(c2)[C@]2(C(=O)N3)[C@H](c3ccc(OCCO)cc3)N3[C@H](c4ccccc4)[C@H](c4ccccc4)OC(=O)[C@H]3[C@@H]2C(=O)O)cc1 | 0.57
COC(=O)[C@@]1(Cc2ccc(F)cc2)[C@H]2c3cc(C(=O)N(C)C)n(CCN4CCOCC4)c3C[C@H]2CN1C(=O)c1ccccc1 | 0.483
CCCC[C@@H]1C[C@H]1[C@@H](NC(=O)c1ccc(C(F)(F)F)cc1)c1ccc(C(=O)OC)cc1 | 1.16
COC(=O)[C@@]1(Cc2ccccc2)[C@@H]2[C@@H](CC(=O)[C@H]2CC(=O)C(=O)N(C)C)CN1C(=O)c1ccccc1 | -0.087
COC(=O)[C@@]1(Cc2ccc(OC)cc2)[C@H]2c3cc(C(=O)N4CCCC4)n(CCc4ccc(OC)c(Br)c4)c3C[C@H]2CN1C(=O)c1ccccc1 | -0.0726
O=C1NC(=O)C2C1C=CC(C(O)c1cccc(O)c1)N2Nc1ccc(Cl)cc1Cl (stereo not given) | -0.125
C=C(COC)C(=O)CC[C@@H](OC(C)=O)c1ccc(OCCO)cc1 | 0.284
